From paper PMC8384837, “Expanding the binding specificity for RNA recognition by a PUF domain” come the findings set out here.

PUM1 PUF domain R1-RAS, sequence (Q14671 828-1176 S863R/R864A/Q867S): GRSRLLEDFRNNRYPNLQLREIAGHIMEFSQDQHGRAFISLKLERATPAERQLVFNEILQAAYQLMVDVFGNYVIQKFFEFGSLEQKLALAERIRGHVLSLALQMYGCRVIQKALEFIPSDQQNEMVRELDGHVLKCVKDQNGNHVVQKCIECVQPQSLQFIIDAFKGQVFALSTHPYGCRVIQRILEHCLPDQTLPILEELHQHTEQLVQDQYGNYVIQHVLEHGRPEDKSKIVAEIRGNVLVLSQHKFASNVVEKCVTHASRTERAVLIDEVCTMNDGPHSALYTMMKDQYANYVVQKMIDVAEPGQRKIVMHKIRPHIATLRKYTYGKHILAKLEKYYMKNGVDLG

One assay addresses PUM1 PUF domain R4-RHV (Homo sapiens, UniProt Q14671 828-1176, N971R;Q975V). The assay is described as follows: yeast three-hybrid, YBZ-1, SC-Leu-His + 0.5 mM 3-AT, 4 days. The note with it: tags: N-Gal4 AD-HA kept; label: inside an RPR1-promoter hybrid RNA with tandem MS2 sites; ssRNA. In a few lines: (§1)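 Each repeat of the Pumilio-1 PUF domain was randomized at its three base-contacting residues, and these libraries were co-expressed from a centromeric plasmid with matching RNA elements in strain YBZ-1. After four days on SC-Leu (input) or SC-Leu-His + 0.5 mM 3-AT (selection), the repeat regions were PCR-amplified and Illumina-sequenced. The interaction score compares variant frequency between input and selection as a log change, computed in log2 with a pseudocount of 1 for absent variants.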
Turning to “GGCUAGAACUAGUGGAUCCCCCGGCGCCCGGCGGCUCGAGCCCGGGUAAGUGUAUAUAGUCUGCAUGCCGCCGGGCGCCAUGCCUGCAGGUCGACUCUAGAAAACAUG”, the binding signal was 4.8 log2 enrichment (interaction score). Consider “GGCUAGAACUAGUGGAUCCCCCGGCGCCCGGCGGCUCGAGCCCGGGUAAGUGUACAUAGUCUGCAUGCCGCCGGGCGCCAUGCCUGCAGGUCGACUCUAGAAAACAUG”, for which the binding signal is 2.18 log2 enrichment (interaction score). On the same count and under the same terms, the value for “GGCUAGAACUAGUGGAUCCCCCGGCGCCCGGCGGCUCGAGCCCGGGUAAGUGUAAAUAGUCUGCAUGCCGCCGGGCGCCAUGCCUGCAGGUCGACUCUAGAAAACAUG” was 2.5 log2 enrichment (interaction score).

In another assay the target is PUM1 PUF domain R4-FGS (Homo sapiens, UniProt Q14671 828-1176, N971F;H972G;Q975S). Described as above. The settings on record: tags: N-Gal4 AD-HA kept; label: inside an RPR1-promoter hybrid RNA with tandem MS2 sites; ssRNA. In a few lines:
as §1
Regarding “GGCUAGAACUAGUGGAUCCCCCGGCGCCCGGCGGCUCGAGCCCGGGUAAGUGUAUAUAGUCUGCAUGCCGCCGGGCGCCAUGCCUGCAGGUCGACUCUAGAAAACAUG”, the binding signal is 2.78 log2 enrichment (interaction score).

With “GGCUAGAACUAGUGGAUCCCCCGGCGCCCGGCGGCUCGAGCCCGGGUAAGUGUACAUAGUCUGCAUGCCGCCGGGCGCCAUGCCUGCAGGUCGACUCUAGAAAACAUG”, the binding signal was 2.32 log2 enrichment (interaction score).

On to “GGCUAGAACUAGUGGAUCCCCCGGCGCCCGGCGGCUCGAGCCCGGGUAAGUGUAAAUAGUCUGCAUGCCGCCGGGCGCCAUGCCUGCAGGUCGACUCUAGAAAACAUG”, for which the binding signal was 0.95 log2 enrichment (interaction score).

The next assay addresses PUM1 PUF domain R1-RAS (Homo sapiens, UniProt Q14671 828-1176, S863R;R864A;Q867S). Described as above. The note with it: tags: N-Gal4 AD-HA kept; label: inside an RPR1-promoter hybrid RNA with tandem MS2 sites; ssRNA. The essentials:
as §1
Regarding “GGCUAGAACUAGUGGAUCCCCCGGCGCCCGGCGGCUCGAGCCCGGGUAAGUGUAAAUUGUCUGCAUGCCGCCGGGCGCCAUGCCUGCAGGUCGACUCUAGAAAACAUG”, the binding signal was 2.89 log2 enrichment (interaction score). On to “GGCUAGAACUAGUGGAUCCCCCGGCGCCCGGCGGCUCGAGCCCGGGUAAGUGUAAAUCGUCUGCAUGCCGCCGGGCGCCAUGCCUGCAGGUCGACUCUAGAAAACAUG”, for which the binding signal is 3.1 log2 enrichment (interaction score). Still for that read-out and setting: the same measure for “GGCUAGAACUAGUGGAUCCCCCGGCGCCCGGCGGCUCGAGCCCGGGUAAGUGUAAAUGGUCUGCAUGCCGCCGGGCGCCAUGCCUGCAGGUCGACUCUAGAAAACAUG”: 1.5 log2 enrichment (interaction score).
